Data as given in the supplement of paper PMC4022240.
± gives the standard deviation.

What was measured:
Experiment in all cases: peptide microarray binding signal (635 nm), min-max normalized on array (fraction of array maximum); higher = stronger binding
Conditions in all cases: peptide region: H3 112-124
[1] = biological target: T1, HaloTag-ATRX ADD domain (163-292)
T1 chain: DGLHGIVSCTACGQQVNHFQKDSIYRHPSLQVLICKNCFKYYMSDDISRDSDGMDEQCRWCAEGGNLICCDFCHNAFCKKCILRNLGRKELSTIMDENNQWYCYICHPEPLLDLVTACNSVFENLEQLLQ
Summary of the method: (§1)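 Two probe formats were used for 1 h at 4°C: biotin-labelled HaloTag reader fusions (10 nM to 1 μM) with streptavidin-Alexa Fluor 647, and rabbit histone antibodies (1:10,000 to 1:2,000) with anti-rabbit Alexa 647. Both were applied to nitrocellulose arrays of histone 13-mer peptide–cellulose conjugates printed in triplicate with a Cy3 tracer and blocked overnight at 4°C. Signal was read at 635 nm and misprints at 532 nm on an Axon GenePix 4000B. Binding signal is expressed as the triplicate-spot mean intensity, min-max scaled for each library.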

[2] = biological target: HaloTag-ING2 PHD (mouse Ing2 200-280)
Summary of the method: as §1

[3] = biological target: anti-H3K4me3 antibody ab8580
Summary of the method: as §1

[4] = biological target: anti-H3K9me3 antibody ab8898
Summary of the method: as §1

[5] = peptide modifications: H3K115ac H3R116me2s, binder concentration: 1:2,000 dilution
[6] = peptide modifications: H3K115ac H3R116me2s, binder concentration: 1:10,000 dilution
[7] = peptide modifications: H3K115me1 H3K122ac, binder concentration: 1:2,000 dilution
[8] = peptide modifications: H3K115me1 H3K122ac, binder concentration: 1:10,000 dilution
[9] = peptide modifications: H3K115me1 H3K122me3, binder concentration: 1:2,000 dilution
[10] = peptide modifications: H3K115me1 H3K122me3, binder concentration: 1:10,000 dilution
[11] = peptide modifications: H3K115me1 H3K122me1, binder concentration: 1:2,000 dilution
[12] = peptide modifications: H3K115me1 H3K122me1, binder concentration: 1:10,000 dilution
[13] = peptide modifications: H3K115ac H3R116me2a, binder concentration: 1:2,000 dilution
[14] = peptide modifications: H3K115ac H3R116me2a, binder concentration: 1:10,000 dilution

IHAKRVTIMPKDI [H3 112-124 I H A Kac Rme2s V T I M P K D I]
peptide microarray binding signal ([1]; peptide modifications: H3K115ac H3R116me2s, binder concentration: 50 nM): 0.005956 ± 4.1e-05
peptide microarray binding signal ([1]; peptide modifications: H3K115ac H3R116me2s, binder concentration: 500 nM): 0.0125 ± 0.0017
peptide microarray binding signal ([2]; peptide modifications: H3K115ac H3R116me2s, binder concentration: 10 nM): 0.0167 ± 0.0042
peptide microarray binding signal ([2]; peptide modifications: H3K115ac H3R116me2s, binder concentration: 100 nM): 0.0203 ± 0.0028
peptide microarray binding signal [3, 5]: 0.00436 ± 0.00063
peptide microarray binding signal [3, 6]: 0.00576 ± 0.00047
peptide microarray binding signal [4, 5]: 0.00375 ± 0.00054
peptide microarray binding signal [4, 6]: 0.00398 ± 0.00024

IHAKRVTIMPKDI [H3 112-124 I H A Kme R V T I M P Kac D I]
peptide microarray binding signal ([1]; peptide modifications: H3K115me1 H3K122ac, binder concentration: 50 nM): 0.00345 ± 6.5e-05
peptide microarray binding signal ([1]; peptide modifications: H3K115me1 H3K122ac, binder concentration: 500 nM): 0.0061 ± 0.00013
peptide microarray binding signal ([2]; peptide modifications: H3K115me1 H3K122ac, binder concentration: 10 nM): 0.00746 ± 0.00035
peptide microarray binding signal ([2]; peptide modifications: H3K115me1 H3K122ac, binder concentration: 100 nM): 0.0111 ± 0.00029
peptide microarray binding signal [3, 7]: 0.00249 ± 0.0011
peptide microarray binding signal [3, 8]: 0.001484 ± 1.4e-05
peptide microarray binding signal [4, 7]: 0.000997 ± 1.4e-05
peptide microarray binding signal [4, 8]: 0.00104 ± 2.8e-05

IHAKRVTIMPKDI [H3 112-124 I H A Kme R V T I M P Kme3 D I]
peptide microarray binding signal ([1]; peptide modifications: H3K115me1 H3K122me3, binder concentration: 50 nM): 0.00583 ± 0.00011
peptide microarray binding signal ([1]; peptide modifications: H3K115me1 H3K122me3, binder concentration: 500 nM): 0.0149 ± 0.00053
peptide microarray binding signal ([2]; peptide modifications: H3K115me1 H3K122me3, binder concentration: 10 nM): 0.0251 ± 0.0019
peptide microarray binding signal ([2]; peptide modifications: H3K115me1 H3K122me3, binder concentration: 100 nM): 0.0482 ± 0.004
peptide microarray binding signal [3, 9]: 0.00627 ± 0.0014
peptide microarray binding signal [3, 10]: 0.00548 ± 0.00038
peptide microarray binding signal [4, 9]: 0.0268 ± 0.0058
peptide microarray binding signal [4, 10]: 0.0121 ± 0.00038

IHAKRVTIMPKDI [H3 112-124 I H A Kme R V T I M P Kme D I]
peptide microarray binding signal ([1]; peptide modifications: H3K115me1 H3K122me1, binder concentration: 50 nM): 0.00511 ± 9.8e-05
peptide microarray binding signal ([1]; peptide modifications: H3K115me1 H3K122me1, binder concentration: 500 nM): 0.0109 ± 9.7e-05
peptide microarray binding signal ([2]; peptide modifications: H3K115me1 H3K122me1, binder concentration: 10 nM): 0.0179 ± 0.0021
peptide microarray binding signal ([2]; peptide modifications: H3K115me1 H3K122me1, binder concentration: 100 nM): 0.0298 ± 0.0035
peptide microarray binding signal [3, 11]: 0.00187 ± 0.00022
peptide microarray binding signal [3, 12]: 0.00234 ± 0.00015
peptide microarray binding signal [4, 11]: 0.00121 ± 5.5e-05
peptide microarray binding signal [4, 12]: 0.00115

IHAKRVTIMPKDI [H3 112-124 I H A Kac Rme2a V T I M P K D I]
peptide microarray binding signal ([1]; peptide modifications: H3K115ac H3R116me2a, binder concentration: 50 nM): 0.00787 ± 0.00018
peptide microarray binding signal ([1]; peptide modifications: H3K115ac H3R116me2a, binder concentration: 500 nM): 0.0159 ± 0.00051
peptide microarray binding signal ([2]; peptide modifications: H3K115ac H3R116me2a, binder concentration: 10 nM): 0.0239 ± 0.00027
peptide microarray binding signal ([2]; peptide modifications: H3K115ac H3R116me2a, binder concentration: 100 nM): 0.0365 ± 0.0046
peptide microarray binding signal [3, 13]: 0.00423 ± 0.00017
peptide microarray binding signal [3, 14]: 0.00394 ± 0.00014
peptide microarray binding signal [4, 13]: 0.00278 ± 0.00019
peptide microarray binding signal [4, 14]: 0.00306 ± 0.0002
